Marburg entry inh: blocks Marburg virus binding to or entry into cells | 1.8% of 300,000 active | Marburg virus pseudotyped entry inhibition, cell reporter | Potency, µM (top dose mostly 37.8 µM), for inactives: at the highest dose activity change, negative = inhibition, hits mostly inhibitors; calls by dose curve; tested in HEK293 cells; also: potency is read from the fitted curve at half-maximal effect
HCMV inh: human cytomegalovirus inhibition. HFF cells, HCMV-luciferase reporter, 72 h; stronger effect = lower value. 4.5% of 410,000 active. AID 1259415. activity change, negative = inhibition, % at 57.5 µM; in the data active = activity change below about -60%; inconclusive = no clear call, values can overlap the other calls; inactive = above about -39%
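Inhibition of viral replication was scored as loss of reporter luminescence in HFFs infected with HCMV-luciferase (MOI 1 PFU/cell) for 72 h; compounds tested at 2 doses, normalized to buffer and Salinomycin controls.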
LASV entry inh: inhibitors of Lassa virus binding or cell entry; 1.2% of 300,000 active; Lassa virus pseudotype entry inhibition, cell reporter; Potency, µM (series often up to 37.9 µM), inactives show at the top dose activity change, negative = inhibition, hits mostly inhibitors; AID 540256; calls by dose curve; tested in HEK293 cells; also: potency is read from the fitted curve at half-maximal effect; nearly all actives have a fitted effect of over 50% in size
FMDV inh: foot and mouth disease virus antiviral activity; FMDV antiviral cell-based qHTS; Potency, µM (series often up to 57.9 µM), for inactives: at the top dose activity change, negative = inhibition, hits mostly inhibitors; 1.2% of 410,000 active; AID 1159524; calls by dose curve; tested in HEK293T cells; also: read-out not given here; potency is read from the fitted curve at half-maximal effect; nearly all actives have a fitted effect of over 45% in size
Active calls of the source: *; ? = inconclusive; / = no result shown; + = active, no number; ! = not confirmed by another sample; [ ] = remark or other dose. Rows were chosen to be rich in hits. Some 6.2% of all compounds tested hit in one or more screens of this group. % is scaled to controls: 0 for no effect and ±100 for the full control effect.

SMILES	Marburg entry inh	HCMV inh	LASV entry inh	FMDV inh
O=C(NC1CCCCC1)C(c1cccs1)N(C(=O)c1ccco1)c1ccc2c(c1)OCCO2 (stereo not drawn)	?	-61*	?	5%
Cc1cc(C(=O)Nc2c(C)nn(Cc3c(Cl)cccc3Cl)c2C)no1	2.6µM*	-62*	5.8µM*	-10%
CCOCCCNC(=O)/C(C#N)=C/c1ccc(Cl)c([N+](=O)[O-])c1	?	-102*	2%	?
CCN(CC)CCNc1ccc(C)c2sc3ccc(O)cc3c(=O)c12	2.2µM*	-97*	?	-22%
COCCNC(=O)c1ccc(-n2c(-c3ccccc3)cc3c2CCC(C)C3)cc1 (stereo not drawn)	/	-101*	3%[46.1 µM]	0%
Cc1[nH]c2ccccc2c1C1(O)C(=O)N(Cc2ccccc2)c2ccc(Br)cc21 (stereo not drawn)	?	-102*	?	-20%
O=C(CCCN1C(=O)c2cccc3cccc(c23)C1=O)N1CCN(c2ccc(F)cc2)CC1	?	-37	?	22µM*
CCC(CO)Oc1cc(NC(=O)c2ccc(N)cc2)c2ncn(C(C)C)c2c1 (stereo not drawn)	/	-6	/	-13%
Cc1cccc(NC(=S)N(C)Cc2cn(C)c3ccccc23)c1	-5%	-68*	?	6%
C[C@H](CO)N1C[C@H](C)[C@@H](CN(C)C(=O)c2ccc3c(c2)OCO3)Oc2cc(/C=C/c3ccccc3)ccc2S1(=O)=O	/	-62*	/	33%
CN(C)CCNC(=O)c1cccc(-c2cnc3c(NC=O)cc(-c4ccc(C(=O)N5CCOCC5)cc4)cn23)c1	/	-64*	/	-14%
CN(C(=O)COC(=O)c1ccccc1SCC(=O)N1CCCC1)c1ccccc1	?	-7	-8%	-18%
OC(c1ccc(Cl)c(F)c1)c1ncc(-c2ccc(Cl)cc2)[nH]1 (stereo not drawn)	/	-7	/	7%
CCOc1ccccc1C1NC(=O)NC(C)=C1C(=O)OC1CCCC1C (stereo not drawn)	?	-68*	?	-23%
Cc1sc2ncnc(N3CCC(C(=O)Nc4ccc(S(N)(=O)=O)cc4)CC3)c2c1C	/	-79*	/	?
COc1ccc(OC)c(NC(=O)CSc2c3c(nc4ccccc24)CCCC3)c1	10%[46.1 µM]	-27	?	?
Cc1ccc(C(=O)N2C(=S)C(c3ccc(F)cc3)=NC23CCN(C)CC3)cc1	?	-85*	?	-35%
Cn1c(=O)c2c(nc(Oc3ccccc3N)n2C)n(C)c1=O	/	15	/	19%
O=C(/C=C/c1cccc([N+](=O)[O-])c1)NC(=S)Nc1ccc(CN2CCOCC2)cc1	3%	-72*	?	?
CCOC(=O)N1CCN(S(=O)(=O)c2ccc(C(=O)NNc3nc4c(C)cc(C)cc4s3)cc2)CC1	?	-104*	?	-16%
CC(C)Oc1ccc(C(=O)Nc2nc3ccccc3[nH]2)cc1	?	-60*	1.1µM*	7.9µM*
O=C1CN(C(=O)CSc2nc3ccccc3n2CCc2ccccc2)c2ccccc2N1	?	-60*	-11%	3%
COc1cccc2c3c(c(C)nc12)CCN3c1ccccc1	?	-78*	-26%	-23%
Cn1cnnc1SCC(=O)Nc1ccccc1Oc1ccccc1	9%[46.1 µM]	19	0%[46.1 µM]	-9%
CC(C)CCn1c(N2CCCC2)nc2c1c(=O)n(C)c(=O)n2C	/	-1	/	2%
SMILES	Marburg entry inh	HCMV inh	LASV entry inh	FMDV inh
CCN(C(=O)CSc1nnc(-c2cc(OC)c(OC)c(OC)c2)o1)c1ccccc1	-4%[46.1 µM]	-19	13%[46.1 µM]	0%
Cc1cc(C)n(CC(=O)N/N=C/c2ccc3c(c2)OCO3)n1	?	?	5%	28%
O=C(N/N=C/c1ccc([N+](=O)[O-])o1)C(O)c1ccccc1 (stereo not drawn)	/	-60*	/	-4%
O=C1C(SCCO)=C(SCCO)C(=O)c2ccccc21	4µM*	-95*	2.6µM*	10µM*
COc1ccc(O)c2c(=O)c3c(OC)cc4c(c3oc12)C1C=COC1O4 (stereo not drawn)	/	-62*	/	/
COc1ccc(CN(C(=O)c2ccc(C)cc2)c2cccc(N)c2)cc1	/	-16	/	23%
Fc1ccc(Nc2nc(-c3ccoc3)nc3ccccc23)cc1	/	/	/	-21%
Cc1ccccc1C(=O)Nc1ccc(C(=O)OCc2cc(=O)n3nc(C4CC4)sc3n2)cc1	/	-81*	?	13µM*
COc1cc(/C=C2\NC(=S)NC2=O)ccc1OCc1cccc(C(=O)O)c1	?	45	?	7%
O=S(=O)(Nc1cccc(C(F)(F)F)c1)c1ccc(-c2cnc(C3CC3)o2)cc1	/	-38	?	-2%
O=C(N/N=C/c1sc(N2CCOCC2)nc1-c1ccccc1)c1ccc(O)cc1	-9%[46.1 µM]	49	?	-1%
CCOc1ccc(/C=C2/C(=O)NC(=O)N(CCc3ccc(F)cc3)C2=O)cc1	5%	?	2%	5%
COc1cc(NC(=O)COC(=O)/C=C/c2ccc(OC)c(OC)c2)cc(OC)c1	-16%	40	7%	-17%
CCOc1ccc(N(C(=O)CNC(=O)c2ccco2)C(C(=O)NC2CCCC2)c2ccncc2)cc1 (stereo not drawn)	-18%[46.1 µM]	-11	18%[46.1 µM]	-8%
Cc1ccc2c(C)c(C(=O)N(Cc3ccc(Cl)cc3)C3CCS(=O)(=O)C3)oc2c1 (stereo not drawn)	-23%[46.1 µM]	7	-29%[46.1 µM]	-14%
Cc1cc(N2CCN(C)CC2)nc2ccc(NC(=O)Nc3ccccc3)cc12	/	?	1%[46.1 µM]	42%
Cc1csc2ncnc(N3CCN(C(=S)Nc4ccc(C(F)(F)F)cc4)CC3)c12	/	-71*	/	10%
NC(=O)Nc1ccc(Nc2ccccc2)cc1	1%	18	/	32%
COc1ccc(Cl)cc1C(=O)Nc1ccc(S(N)(=O)=O)cc1	9%[46.1 µM]	?	-9%	-13%
COc1ccc2cc3[n+](cc2c1O)CCc1cc2c(cc1-3)OCO2	/	-2	/	10µM*
CN1CCN(C2Cc3ccccc3Sc3ccc(Cl)cc32)CC1 (stereo not drawn)	16µM*	-11	10µM*	?
Nc1nonc1-n1nnc(C(=O)N/N=C/c2ccc(Br)cc2)c1-c1ccc2c(c1)OCO2	?	+	-5%[46.1 µM]	15%
O=C(c1ccc(Cl)c([N+](=O)[O-])c1)N(Cc1ccccc1)C1CCS(=O)(=O)C1 (stereo not drawn)	-1%	?	-1%	-3%
COCC(=O)Nc1nc(-c2ccc([N+](=O)[O-])cc2)cs1	/	-89*	/	11%
Cc1ccc(C(=O)NC2CCCCC2)cc1	0%	111	4%	/
SMILES	Marburg entry inh	HCMV inh	LASV entry inh	FMDV inh
O=C(CN1CCC(C(=O)c2ccc(F)cc2)CC1)Nc1ccc(F)cc1	?	-23	?	?
COc1ccc(Cl)cc1Nc1nc(-c2sc(NC(=O)C(C)(C)C)nc2C)cs1	/	-90*	/	-35%
CCOc1cc(CNCCO)ccc1OCC(=O)NC(C)(C)C	5%[46.1 µM]	-17	17%	-15%
CCCc1nn(C)c(C(=O)Nc2cccc(CC)c2)c1Cl	?	7	2%	4%
Clc1ccc(-c2cn3nc4c(nc3n2)CCCC4)cc1	?	?	0.71µM*	11µM*
O=C(O)c1cc(O)ccc1O	/	66	/	-22%
Cc1ccc(C(C[N+](=O)[O-])Sc2ccc(N)cc2)cc1 (stereo not drawn)	3%[46.1 µM]	-100*	-1%	?
Cc1nnc(SCc2cccc([N+](=O)[O-])c2)o1	?	-17	?	-7%
CCOC(=O)c1c(-c2ccc(OC)cc2)oc2ccc(OCc3ccc(Br)cc3)cc12	12%[46.1 µM]	24	17%[46.1 µM]	-11%

Source: PubChem BioAssay
